Results on 25 molecules are retold here after PubChem BioAssay (NCATS).

Assay [1] deals with Glutathione peroxidase 1 (Homo sapiens) (UniProt P07203). The assay can be described thus: Primary qHTS Assay for Inhibitors of Recombinant Selenoprotein Glutathione Peroxidase 1 (GPX1) (AID 1845191). Also: nearly all actives have a fitted effect of over 65% in size. As to activity, negative = inhibition: % is scaled to controls: 0 for no effect and ±100 for the full control effect. The gist of the method:
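Recombinant GPX1 (10 nM final) was preincubated with compound for 30 min at room temperature, then reacted with 1 mM GSH, 0.5 mM CHP, 0.5 mM NADPH and 100 nM glutathione reductase; NADPH fluorescence (340/450 nm) was read at 0 and 15 min.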

The target in assay [2] is Luciferin 4-monooxygenase (Photinus pyralis) (UniProt P08659). The assay can be described thus: Primary firefly luciferase (FLuc) qHTS assay for identification of artifact compounds. (AID 1845220). Also: nearly all actives have a fitted effect of over 60% in size. Also: potency is read from the fitted curve at half-maximal effect. The gist of the method:
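Reaction readout was CCD-imaged luminescence, taken 5 min after adding 10 nM purified firefly enzyme to compound-treated wells holding 10 uM luciferin and ATP in pH 7.6 buffer.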

The subject of assay [3] is Nanoluciferase (engineered Oplophorus gracilirostris luciferase). In words: Primary Nanoluciferase (NLuc) qHTS assay for identification of artifact compounds. (AID 1845222).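 Also: NLuc secreted into diluted conditioned medium of S16 cells; series mostly up to about 54 µM; 0% = DMSO and -100% = no enzyme.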 The gist of the method:
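Concentration-response data were obtained by luminescence after 5 min with Nano-Glo substrate at 1:100. The enzyme was diluted S16 NLuc-expressing cell medium, preincubated with compound for 15 min at RT. Curves were fitted with a 4-parameter Hill model.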

Assay [4] can be described thus: Primary redox qHTS assay for identification of artifact compounds. (AID 1845223).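 Also: 0% = DMSO and 100% = reference compound.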 The method, boiled down: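 Amplex Red (25 uM) and HRP (250 mU/mL) in HBSS, with compounds for 15 min, then 250 uM DTT for 30 min, room temperature, dark. Fluorescence 525/598 nm read; normalized to DMSO and 10 uM DA3003; Hill fit.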
The target in assay [5] is Phospholipid hydroperoxide glutathione peroxidase GPX4 (Homo sapiens) (UniProt P36969). In words: Primary qHTS Assay for Inhibitors of Recombinant Selenoprotein Glutathione Peroxidase 4 (GPX4) (AID 1845192). Also: nearly all actives have a fitted effect of over 65% in size. Also: potency is read from the fitted curve at half-maximal effect. The method, boiled down: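 GR-coupled readout: 100 nM GR, 1 mM GSH, 0.5 mM NADPH; NADPH fluorescence (ex 340/em 450 nm) read at t=0 and after 15 min RT. GPX4 200 nM, preincubated 30 min with compound; substrate 0.5 mM CHP.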
Phospholipid hydroperoxide glutathione peroxidase GPX4 (Homo sapiens), sequence (P36969 whole entry, looked up): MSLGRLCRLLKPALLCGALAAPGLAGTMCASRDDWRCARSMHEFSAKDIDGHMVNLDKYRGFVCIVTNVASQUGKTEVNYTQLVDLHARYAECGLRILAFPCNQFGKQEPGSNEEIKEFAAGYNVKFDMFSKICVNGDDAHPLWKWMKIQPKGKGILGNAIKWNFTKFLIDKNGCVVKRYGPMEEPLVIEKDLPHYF

The nature of assay [6]: Primary fluorescence-based thiol-reactive (MSTI) qHTS assay for identification of artifact compounds. (AID 1845221).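 Also: series mostly up to about 54 µM; thiol-reactive compounds lower the probe fluorescence signal; nearly all actives have a fitted effect of over 65% in size.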 The gist of the method:
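One-hour, room-temperature, dark incubation of compound with 4 uM MSTI in PBS (pH 7.4, 2% DMSO) precedes a fluorescence read at 525 nm excitation, 598 nm emission; Hill-equation fitting yields concentration-response values.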

Values without a mark were called inactive. Records with an inconclusive call do not appear. Activity calls are given as the source filed them. Calls follow the shape of the dose curve; as a rule, active = well fitted curve in the direction sought with a large enough effect; inconclusive = small, poorly fitted or top-dose-only effect, or another doubt; inactive = no such curve, though single readings can be large; an effect the other way counts as inactive or inconclusive.

Glutathione peroxidase 1 (Homo sapiens), sequence (P07203 whole entry, looked up): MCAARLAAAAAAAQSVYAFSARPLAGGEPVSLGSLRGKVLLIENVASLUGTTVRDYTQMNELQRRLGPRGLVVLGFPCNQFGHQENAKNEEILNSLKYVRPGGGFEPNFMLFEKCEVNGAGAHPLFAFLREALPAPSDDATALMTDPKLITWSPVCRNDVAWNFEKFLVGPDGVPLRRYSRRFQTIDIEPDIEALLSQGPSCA

For `OC[C@H]1O[C@@H](Oc2cc(O)cc(/C=C/c3ccc(O)cc3)c2)[C@H](O)[C@@H](O)[C@@H]1O`, the Potency entry in assay [1], in assay [2], in assay [3] and in assay [4] was “inactive” each time.

In the case of `CC[C@@H](c1ccc(F)c(F)c1)n1c(C(=O)OC)c(-c2ccno2)[nH]c1=S`, the Potency result in assay [5], in assay [2] and in assay [3] was “inactive” each time.

With `O=C(O[C@H]1[C@@H]2C=CO[C@@H](O[C@@H]3O[C@H](CO)[C@@H](O)[C@H](O)[C@H]3O)[C@@H]2[C@@]2(CO)O[C@@H]12)c1ccc(O)cc1`, the Potency entry in assay [1], in assay [2], in assay [3] and in assay [4] was “inactive” each time.

With `O=C(O)C[C@@H](NC(=O)c1cc(-c2ccc(-c3ccncc3)cc2)cs1)c1ccccc1`, the Potency entry in assay [6] and in assay [4] was “inactive” each time.

Regarding `CC(C)(C)NCC(O)COc1cccc2c1CCCC2=O` (configuration not stated), the Potency entry in assay [5], in assay [2], in assay [6], in assay [3] and in assay [4] was “inactive” each time.

As for `Cn1c(=O)cc(N2CCCC(N)C2)n(Cc2ccccc2C#N)c1=O` (configuration not stated), the Potency entry in assay [5], in assay [2], in assay [3] and in assay [4] was “inactive” throughout.

On to `C[C@]12CCC(=O)C=C1CC[C@@H]1[C@@H]2[C@@H](O)C[C@@]2(C)[C@H]1CC[C@]2(O)C(=O)COP(=O)(O)O`, for which the Potency in assay [5] is 6.31 µM (active).

`CC(=O)N[C@H]1CCN(c2ccc(C3=NOC(CN[S+](=O)([O-])C(C)C)C3)cc2F)C1` (some centres not stated): the Potency entry in assay [1], in assay [2], in assay [3] and in assay [4] was “inactive” each time.

Regarding `N#CC1C(=O)Nc2scc(-c3ccc(-c4ccccc4O)cc3)c2C1=O` (configuration not stated), the Potency result in assay [5], in assay [2] and in assay [6] was “inactive” throughout.

Turning to `CC(C)c1nc(N(C)S(C)(=O)=O)nc(-c2ccc(F)cc2)c1/C=C/[C@@H](O)C[C@@H](O)CC(=O)O`, the Potency entry in assay [5], in assay [2], in assay [6], in assay [3] and in assay [4] was “inactive” each time.

With `CC[C@@]1(O)C(=O)OCc2c1cc1n(c2=O)Cc2cc3c([N+](=O)[O-])cccc3nc2-1`, the Potency in assay [5] is 35.5 µM (active).

`CC(=O)C1CCC2(C)C3=C(CCC12C)C1(C)CCC(=O)C(C)(C)C1CC3` (configuration not stated): the Potency result in assay [1], in assay [2], in assay [3] and in assay [4] was “inactive” in each case.

For `CC(/C=C/C1(O)C(C)(C)CC(O)CC1(C)O)OC1OC(CO)C(O)C(O)C1O` (configuration not stated), the Potency entry in assay [1], in assay [2], in assay [3] and in assay [4] was “inactive” in each case.

For the molecule `C=C1C[C@@]23CC[C@@H]4[C@](C)(C(=O)O)CCC[C@@]4(C)C2=CC[C@H]1C3`, the Potency result in assay [5], in assay [2], in assay [6], in assay [3] and in assay [4] was “inactive” each time.

For `CC1C/C=C/C=C\CCCCC(O)C/C=C/C(=O)O1` (configuration not stated), the Potency entry in assay [5], in assay [2], in assay [3] and in assay [4] was “inactive” each time.

Take `CC(=O)Oc1cc2c(s1)CCN([C@H](C(=O)C1CC1)c1ccccc1F)C2`: the Potency entry in assay [5], in assay [3] and in assay [4] was “inactive” in each case.

`Nc1nc(CC(=O)Nc2ccc(CCNCC(O)c3ccccc3)cc2)cs1` (configuration not stated): the Potency result in assay [5], in assay [2], in assay [6], in assay [3] and in assay [4] was “inactive” in each case.

For the molecule `CC1(C)CC(=O)N(CCCCN2CCN(c3ncccn3)CC2)C(=O)C1`, the Potency entry in assay [1], in assay [6], in assay [3] and in assay [4] was “inactive” each time.

Turning to `C[C@@H]1C/C=C/C=C\C=C\C=C\[C@H](O[C@@H]2O[C@H](C)[C@@H](O)[C@H](N)[C@@H]2O)C[C@@H]2O[C@](O)(C[C@@H](O)C[C@H]3O[C@@H]3/C=C/C(=O)O1)C[C@H](O)[C@H]2C(=O)O`, the Potency entry in assay [2], in assay [3] and in assay [4] was “inactive” each time.

With `CC(NCc1ccc(OCc2cccc(F)c2)cc1)C(N)=O` (configuration not stated), the Potency result in assay [5], in assay [2], in assay [6], in assay [3] and in assay [4] was “inactive” each time.

In the case of `O=C(O)c1cnn(-c2nc3cc(OC(F)(F)F)c(Cl)cc3[nH]2)c1`, the Potency in assay [2] is 3.01 µM (active). For the same molecule, the Potency result in assay [6] and in assay [4] was “inactive” in each case.

Consider `CC1(C)C[C@H]2C3=CCC4[C@@]5(C)CC[C@H](O[C@H]6O[C@H](C(=O)O)[C@@H](O)[C@H](O)[C@H]6O[C@H]6O[C@H](CO)[C@@H](O)[C@H](O)[C@H]6O[C@@H]6O[C@H](CO)[C@@H](O)[C@H](O)[C@H]6O)[C@](C)(CO)C5CC[C@@]4(C)[C@]3(C)CC[C@@]2(C)[C@H](O[C@@H]2OC[C@H](O)[C@H](OC3O[C@H](CO)[C@@H](O)[C@H](O)[C@H]3O)[C@H]2O)[C@@H]1O` (some centres not stated), for which the activity, negative = inhibition in assay [1] was 0.367% [at 9.52 µM]; in assay [3] it was 4.18% [at 11.6 µM]. Also, the activity change, negative = thiol reactive in assay [6] was 48.1% [at 11.5 µM].

On to `C=C(C(=O)O)[C@@H]1CC=C2CCC[C@H](C)[C@@]2(C)C1`, for which the Potency result in assay [1], in assay [2], in assay [3] and in assay [4] was “inactive” each time.

`COc1cccc(-n2nc(C(=O)O)cc2-c2ccc(C3CCCCC3)c(Cl)c2)c1`: the Potency result in assay [2], in assay [6], in assay [3] and in assay [4] was “inactive” throughout.

`C/C=C(/C)C(=O)O[C@H]1C=C(C)C[C@H](OC(=O)c2ccc(O)cc2)C2[C@](O)(C(C)C)CC[C@@]21C` (some centres not stated): the Potency result in assay [5], in assay [2], in assay [6], in assay [3] and in assay [4] was “inactive” each time.
